Laboratory results taken from PubChem BioAssay AID1159580 (chemical genetic matrix, 2015).
“And” between values parts separate entries of the source, which are not always exact repeats. Equal values may be shown once. The whole screen tested about 5,500 compounds, of which about 2,000 (36%) were called active. About 18% were inconclusive and are not listed. Cut-off read from the data, not from the text of the source: active = normalized growth mostly below about 0.91 (no sharp cut-off); inconclusive = no clear call, values can overlap the other calls; inactive = mostly above about 0.92. This is one part of the list.

Test: chemical genetic growth profiling, strain panel (AID 1159580);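 note: tested at 20 µM; growth read once vehicle control cultures reached saturation at 30 °C; 1 = growth at the plate median or of vehicle wells; lower values mean less growth of the strain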
Conditions: S. cerevisiae deletion strains, growth OD

Measured: normalized growth

CCCCC(=O)O[C@]1(C(=O)CO)[C@@H](C)CC2C3CCC4=CC(=O)C=C[C@]4(C)[C@@]3(F)C(O)C[C@@]21C (stereo partly drawn)
inactive: locus YAL013W, strain DEP1, active compounds read low 0.968 | locus YAL021C, strain ccr4, active compounds read low 0.982 | locus YAL026C, strain drs2, active compounds read low 1.01 | locus YAL030W, strain snc1, active compounds read low 0.981 | locus YBL061C, strain skt5, active compounds read low 0.978 | locus YBR009C, strain hhf1, active compounds read low 0.99 | locus YBR021W, strain FUR4, active compounds read low 0.986 | locus YBR023C, strain chs3, active compounds read low 0.98 | locus YBR171W, strain sec66, active compounds read low 0.941 | locus YBR229C, strain ROT2, active compounds read low 0.99 | locus YBR231C, strain swc5, active compounds read low 0.948 | locus YBR279W, strain paf1, active compounds read low 0.991 | locus YCL011C, strain gbp2, active compounds read low 0.99 | locus YCL016C, strain dcc1, active compounds read low 1.01 | locus YCL029C, strain bik1, active compounds read low 0.981 | locus YCL069W, strain vba3, active compounds read low 0.989 | locus YCR088W, strain abp1, active compounds read low 0.997 | locus YDL005C, strain med2, active compounds read low 0.972 | locus YDL035C, strain GPR1, active compounds read low 1.03 | locus YDL040C, strain nat1, active compounds read low 0.975 | locus YDL074C, strain BRE1, active compounds read low 0.979 | locus YDL101C, strain DUN1, active compounds read low 0.961 | locus YDL134C, strain PPH21, active compounds read low 1 | locus YDL185W, strain tfp1, active compounds read low 0.97 | locus YDL192W, strain arf1, active compounds read low 0.978 | locus YDR001C, strain nth1, active compounds read low 0.986 | locus YDR069C, strain doa4, active compounds read low 0.968 | locus YDR101C, strain arx1, active compounds read low 0.998 | locus YDR137W, strain rgp1, active compounds read low 0.979 | locus YDR159W, strain sac3, active compounds read low 0.974 | locus YDR162C, strain NBP2, active compounds read low 1.01 | locus YDR195W, strain ref2 0.963 | locus YDR297W, strain sur2, active compounds read low 0.975 | locus YDR318W, strain mcm21, active compounds read low 0.996 | locus YDR334W, strain swr1, active compounds read low 0.988 | locus YDR335W, strain msn5, active compounds read low 0.977 | locus YDR388W, active compounds read low 0.982 | locus YDR392W, strain spt3, active compounds read low 1.07 | locus YDR502C, strain sam2, active compounds read low 0.988 | locus YEL003W, strain gim4, active compounds read low 0.987 | locus YEL037C, strain rad23, active compounds read low 0.991 | locus YEL061C, strain CIN8 (second series), active compounds read low 0.991 | locus YEL061C, strain CIN8, active compounds read low 0.995 | locus YER015W, strain faa2, active compounds read low 0.979 | locus YER016W, strain bim1, active compounds read low 1.02 | locus YER110C, active compounds read low 0.982 | locus YER111C, strain swi4, active compounds read low 0.968 | locus YER155C, strain BEM2 (second series), active compounds read low 0.981 | locus YER155C, strain BEM2, active compounds read low 1.01 | locus YER167W, strain BCK2, active compounds read low 1.01 | locus YFR010W, strain ubp6, active compounds read low 0.95 | locus YGL078C, strain dbp3, active compounds read low 0.99 | locus YGL086W, strain mad1, active compounds read low 0.982 | locus YGL167C, strain pmr1, active compounds read low 0.959 | locus YGL173C, strain kem1, active compounds read low 0.96 | locus YGL227W, strain vid30, active compounds read low 0.97 | locus YGL240W, strain doc1, active compounds read low 0.945 | locus YGL248W, strain PDE1, active compounds read low 0.962 | locus YGL253W, strain hxk2, active compounds read low 0.985 | locus YGR078C, strain PAC10, active compounds read low 0.969 | locus YGR135W, strain pre9, active compounds read low 0.977 | locus YGR252W, strain gcn5, active compounds read low 1.02 | locus YHR013C, strain ard1, active compounds read low 0.996 | locus YHR027C, strain rpn1, active compounds read low 0.986 | locus YHR030C, strain SLT2, active compounds read low 0.991 and 0.976 | locus YHR079C, strain IRE1 (second series), active compounds read low 1 | locus YHR079C, strain IRE1, active compounds read low 0.977 | locus YHR094C, strain hxt1, active compounds read low 0.983 | locus YHR129C, strain ARP1, active compounds read low 0.983 | locus YHR142W, strain chs7, active compounds read low 0.943 | locus YHR200W, strain rpn10, active compounds read low 0.992 | locus YIL066C, strain RNR3, active compounds read low 1.01 | locus YIL073C, strain SPO22, active compounds read low 1.01 | locus YIL125W, strain kgd1, active compounds read low 0.97 | locus YIR030C, strain dcg1, active compounds read low 0.992 | locus YJL092W, strain hpr5, active compounds read low 0.976 | locus YJL095W, strain BCK1 (second series), active compounds read low 0.982 | locus YJL095W, strain BCK1, active compounds read low 0.888 and 0.991 | locus YJL115W, strain asf1, active compounds read low 0.965 | locus YJL129C, strain trk1, active compounds read low 0.943 | locus YJL134W, strain LCB3, active compounds read low 0.994 | locus YJL154C, strain vps35, active compounds read low 0.972 | locus YJL164C, strain tpk1, active compounds read low 0.988 | locus YJL166W, strain qcr8, active compounds read low 0.941 | locus YJL168C, strain set2, active compounds read low 0.983 | locus YJL187C, strain SWE1 (second series), active compounds read low 0.933 | locus YJR043C, strain POL32, active compounds read low 1.03 | locus YJR066W, strain TOR1, active compounds read low 0.958
